According to PubChem BioAssay:
The source made the active and inactive calls.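 How the source made its calls: active means inhibition above 20% together with a positive visual image hit; inconclusive means visual image hit but inhibition not above 20%; inactive means no visual image hit.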

assay: inhibitors of TNFa-induced NFkB p65 translocation, primary screen, imaging, HUVEC, MLSMR starter and 10KST1 sets (AID 438); details: HUVEC TNFa-induced p65 nuclear translocation; cell count: measured here: nuclei count (cytotoxicity indicator), at 2.08 µM; inhibition: at 2 µM, stronger effect = higher value, 0% TNFa-plus-vehicle, 100% no-TNFa wells;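 further: compound added about 3h40 before a 20 min TNFalpha stimulation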;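 on inhibition: signal is the nuclear over cytoplasmic p65 intensity ratio per well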

**Q.** What does the source list for CC(C)Cn1c(=O)c(C(=O)Nc2ccccc2S(N)(=O)=O)c(O)c2ccccc21?
**A.** cell count: 740; inhibition: -1% (inactive)

**Q.** For O=C(CCN1CCc2ccccc2C1)Nc1ccc2c(c1)OCO2, which cell count is on record?
**A.** 413

**Q.** What about the inhibition of the same molecule?
**A.** 2.9% (inactive)

**Q.** With CCN1C(=O)c2ccccc2S(=O)(=O)c2ccc(C(=O)NCc3cccnc3)cc21 as the molecule, how does the inhibition read?
**A.** -6.4% (inactive)

**Q.** What about the cell count of the same molecule?
**A.** 804

**Q.** With O=C(O)CCc1ccc(-c2cccs2)o1 as the molecule, how does the cell count read?
**A.** 314

**Q.** And the inhibition?
**A.** -7.8% (inactive)

**Q.** What does the source list for CCCCOCCCNC(=O)c1cccs1?
**A.** cell count: 471; inhibition: 4.5% (inactive)

**Q.** Which results are given for O=C1CC(C2CCCO2)C(=O)N1Cc1ccccc1 (stereo not given)?
**A.** cell count: 418; inhibition: -5.4% (inactive)

**Q.** What does the source list for Cc1onc(-c2ccccc2)c1C(=O)Nc1ccc(S(=O)(=O)N2CCCCC2)cc1?
**A.** inhibition: 7.8% (inactive); cell count: 786

**Q.** What does the source list for O=C(CSc1nnc(-c2ccccc2)o1)N1CCN(c2ccccc2)CC1?
**A.** cell count: 220; inhibition: 12.5% (inactive)

**Q.** With CC1=C(C(=O)Nc2ccccc2)C(c2ccccn2)n2nc(CCCO)nc2N1 (stereo not given) as the molecule, how does the cell count read?
**A.** 662

**Q.** And the inhibition?
**A.** 6.2% (inactive)

**Q.** Which cell count does the source give for COc1ccc(C(=O)CSc2nnc(C3CCCCC3)n2N)c(OC)c1 here?
**A.** 419

**Q.** And the inhibition?
**A.** -11.9% (inactive)

**Q.** What does the source list for COc1cc(NC(=O)Cc2ccccc2OC)cc(OC)c1?
**A.** cell count: 575; inhibition: -4.8% (inactive)

**Q.** With COC(=O)CCC(=O)Nc1cccc(Br)c1 as the molecule, how does the inhibition read?
**A.** -5.7% (inactive)

**Q.** And the cell count?
**A.** 495

**Q.** Which cell count does the source give for N#Cc1c(NC(NC(=O)c2ccco2)C(=O)c2ccccc2)sc2c1CCCC2 (stereo not given) here?
**A.** 415

**Q.** And the inhibition?
**A.** -6% (inactive)

**Q.** For O=C(COc1ccc2ccccc2c1)N1CCCC1, which cell count is on record?
**A.** 315

**Q.** What about the inhibition of the same molecule?
**A.** -1.8% (inactive)

**Q.** Which cell count does the source give for COc1ccccc1S(=O)(=O)Cc1ccc(C(=O)NCCN2CCCCCC2)o1 here?
**A.** 522

**Q.** What about the inhibition of the same molecule?
**A.** 13.4% (inactive)

**Q.** What does the source list for O=C1C2CC=CCC2C(=O)N1c1ccc(Cc2ccncc2)cc1 (stereo not given)?
**A.** inhibition: -2.9% (inactive); cell count: 591

**Q.** For COCCNC(=O)C(c1ccc(O)cc1)N(Cc1ccco1)C(=O)CCC(=O)Nc1nccs1 (stereo not given), which cell count is on record?
**A.** 474

**Q.** What about the inhibition of the same molecule?
**A.** 6.7% (inactive)

**Q.** Which inhibition does the source give for Cc1ccc(C)c(NC(=O)c2ccc3c(c2)N(Cc2ccc(F)cc2)C(=O)CS3=O)c1 (stereo not given) here?
**A.** 6.2% (inactive)

**Q.** And the cell count?
**A.** 622

**Q.** For Cc1ccc(NC(=O)CN(C)S(=O)(=O)c2cccc3nsnc23)cc1Cl, which cell count is on record?
**A.** 711

**Q.** And the inhibition?
**A.** -16.4% (inactive)

**Q.** For CS(=O)(=O)N1CCC(C(=O)NCCC2=CCCCC2)CC1, which cell count is on record?
**A.** 427

**Q.** What about the inhibition of the same molecule?
**A.** 4.2% (inactive)

**Q.** What does the source list for O=C(CSc1ncccn1)NCc1ccccc1?
**A.** inhibition: 2.5% (inactive); cell count: 362

**Q.** Which cell count does the source give for Cc1cccnc1-n1c(CCN2C(=O)c3ccccc3C2=O)nc2ccccc2c1=O here?
**A.** 359

**Q.** And the inhibition?
**A.** -5.4% (inactive)

**Q.** With CCCn1c(O)c(CN2CCCC(C)C2)c(C)c(C#N)c1=O (stereo not given) as the molecule, how does the cell count read?
**A.** 673

**Q.** What about the inhibition of the same molecule?
**A.** -16.4% (inactive)

**Q.** What does the source list for COc1ccc(N2C(=O)CCC(C(=O)N3CCCCC3)C2c2ccc(OC)c(OC)c2)cc1 (stereo not given)?
**A.** inhibition: -1.9% (inactive); cell count: 164

**Q.** Which cell count does the source give for COC(=O)CSC1=C(C#N)C(c2ccc(F)cc2)CC(=O)N1 (stereo not given) here?
**A.** 591

**Q.** What about the inhibition of the same molecule?
**A.** 2.5% (inactive)

**Q.** Which results are given for Cn1nnc2cc(C(=O)N3CCCCCC3)ccc21?
**A.** cell count: 933; inhibition: 2.7% (inactive)

**Q.** For COC(=O)c1cc(-c2ccccc2)sc1NC(=O)c1cc(C)on1, which cell count is on record?
**A.** 365

**Q.** What about the inhibition of the same molecule?
**A.** -2.2% (inactive)

**Q.** Which cell count does the source give for CCC(c1nnnn1C(C)(C)C)N1CCN(C2CCCC2)CC1 (stereo not given) here?
**A.** 450

**Q.** What about the inhibition of the same molecule?
**A.** 1.3% (inactive)

**Q.** For Cn1c(=O)c2ncn(CC(=O)NCCOc3ccc(C(C)(C)C)cc3)c2n(C)c1=O, which cell count is on record?
**A.** 762

**Q.** And the inhibition?
**A.** 2.2% (inactive)

**Q.** Which inhibition does the source give for O=C(COC(=O)c1cc(-c2ccco2)nc2ccccc12)NCc1ccc2c(c1)OCO2 here?
**A.** -18.2% (inactive)

**Q.** What about the cell count of the same molecule?
**A.** 349

**Q.** Which results are given for CCN=C1SC(CC(=O)Nc2ccccc2)C(=O)N1CC (stereo not given)?
**A.** inhibition: 3.4% (inactive); cell count: 265

**Q.** What does the source list for Cn1c(=O)c2c(nc(CN3CCCCC3)n2CCc2ccccc2)n(C)c1=O?
**A.** cell count: 363; inhibition: -1% (inactive)

**Q.** With COc1cc(C(O)c2nc3ccccc3n2C)cc(OC)c1OC (stereo not given) as the molecule, how does the inhibition read?
**A.** 25.8% (active)

**Q.** What about the cell count of the same molecule?
**A.** 384

**Q.** For c1ccc(CSc2nnc(-c3cccs3)n2Cc2ccco2)cc1, which cell count is on record?
**A.** 601

**Q.** And the inhibition?
**A.** -13.3% (inactive)

**Q.** With CCCCC(=O)NCCNc1nc2c(c(=O)n(C)c(=O)n2C)n1Cc1ccccc1 as the molecule, how does the inhibition read?
**A.** -6.3% (inactive)

**Q.** What about the cell count of the same molecule?
**A.** 555

**Q.** Which results are given for CCOc1ccccc1C1C(C(=O)Nc2ccc(OC)cc2)=C(C)Nc2nc(CCCO)nn21 (stereo not given)?
**A.** inhibition: -0.3% (inactive); cell count: 659

**Q.** What does the source list for CCCN(CCC)CCNC(=O)c1cc2c(=O)n(C)c3ccccc3c2n1C?
**A.** inhibition: 0% (inactive); cell count: 627

**Q.** With Cc1nc2ccc(NC(=O)NCc3ccco3)cc2s1 as the molecule, how does the inhibition read?
**A.** -2.2% (inactive)

**Q.** What about the cell count of the same molecule?
**A.** 359

**Q.** Which inhibition does the source give for COc1cc(Br)cc(CN2CCN(C/C=C/c3ccccc3)CC2)c1O here?
**A.** 5.8% (inactive)

**Q.** And the cell count?
**A.** 273

**Q.** For COC(=O)C1=C(C)OC(N)=C(C#N)C1c1c(C)nn(-c2ccccc2)c1Cl (stereo not given), which cell count is on record?
**A.** 798

**Q.** And the inhibition?
**A.** 3.8% (inactive)
